The source of these data is PubChem BioAssay AID602139 (NMMLSC, 2011).

Structures are written as SMILES. Several values for one entry are separate records, joined by “and”; a condition that tells them apart may be missing. Identical values can stand only once. The list shows a part of the results. A number with no mark means an inactive call. Activity calls are given as the source filed them. Cut-off read from the data, not from the text of the source: active = inhibition above about 32%; inactive = the rest.

The test concerns Botulinum neurotoxin type A light chain protease (Clostridium botulinum A str. ATCC 3502). Kind of test: BoNT/A light chain protease inhibitors, confirmation, biochemical, flow cytometry, cherry pick 1 (AID 602139). The following applies: multiplex microsphere protease assay, at 10 µM, hits give high values.
As usually defined, the inhibition is the change of the read-out against control, counted positive when it falls. In the case of `Cc1onc(-c2ccccc2Cl)c1C(=O)NCCn1ccc2ccccc21`, the inhibition is 2.7%. The same measure for `COc1ccc(C2CC(c3cccs3)=NN2c2nc(C)c(C(C)=O)s2)cc1OC` (stereo unspecified): 33.8% (active) and 32.3% (active); for `CCCN1C2CCCC1CC(NC(=O)c1cccc(OC)c1)C2` (stereo unspecified): 0.4%. Take `COc1ccccc1C1CCN(C(=S)Nc2ccc(Br)cc2)CC1`: the inhibition was 0.8%.

For `Cc1ccc2[nH]cc(CCNC(=O)C3CCCCC3)c2c1`, the inhibition was -0.1%. The same measure for `Nc1ccccc1Sc1cc(Cl)nnc1Cl`: -0.2%; for `CN1CCN(c2ccc(NC(=O)c3ccccc3)cc2)CC1`: 1.8%. The same measure for `COc1ccc(Br)cc1CNCCc1cccc(Cl)c1`: 1.5%; for `Clc1ccc(-c2ncc3ccccn23)c(Cl)c1`: 2.4%.

As for `Cc1cccc2cc3c(N)c(C(=O)N4CCCc5ccccc54)sc3nc12`, the inhibition was 16.3%. `COc1ccccc1CNC(=O)C1Cc2ccccc2C(=O)O1` (stereo unspecified): the inhibition was -0.4%. The same measure for `COC(=O)CN(c1nc(C)c(Cl)c(OC)n1)S(=O)(=O)c1ccc(C)cc1`: 1.8%. The same measure for `CCOCC(=O)NCc1ccc2c(c1)cc(C)n2C`: 1.8%. In the case of `Cc1ccc(C(=O)COc2cccc(NC(=O)c3ccco3)c2)cc1`, the inhibition was -0.4%. The same measure for `Cc1ccc(-c2nc(-c3cccnc3)sc2CC(=O)Nc2ccc(C)c(Cl)c2)cc1`: 7.8%; for `COc1cc(C(=O)NCc2ccc3c(c2)cc(C)n3C)cc(OC)c1OC`: -0.1%; for `CCOc1nnc(C)c2c(C)n(-c3cccc(Cl)c3)nc12`: -6.5%.

Take `Cc1ccccc1NC(=O)c1cc(S(=O)(=O)Nc2cccc(C(=O)O)c2)ccc1Cl`: the inhibition was -1.4%. The same measure for `Brc1ccc2ncnc(NCc3cccnc3)c2c1`: -2.2%. The same measure for `O=C(Nc1nnc(CCc2ccccc2)s1)C1CCCO1` (stereo unspecified): -0.5%. The same measure for `CCOc1ccc(NC(=O)CC(Cc2ccc(Cl)cc2)C(=O)O)cc1` (stereo unspecified): -0.4%.
